PTK2B oligo ant: antagonists of human Pyk2 oligomerization; 0.83% of 99,000 active; z-score (the deposit names both 25 µM and 10 µM); Q293 cells, Pyk2 FERM NanoBiT luminescence; active compounds read low;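 active means Z-score of -3 or lower, scaled per plate to the spread of control and sample wells; inactive means z-score above -3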;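 further: negative z-score means lost luminescence so less FERM oligomerization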
PTPN22 inh 2: LYP (human) phosphatase inhibition. inhibition, % at 2 µM. Q9Y2R2. recombinant LYP catalytic domain, DiFMUP fluorescence. 0.21% of 96,000 active. AID 640;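 active means inhibition at 2 µM at or above a set limit, the screen mean plus 3 SD, cut at about 24% in these data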
PTPN22 act: LYP (human) phosphatase activation. Q9Y2R2. 0.11% of 96,000 active. AID 697. activation, % at 2 µM. recombinant LYP, DiFMUP fluorescence; 0 = plate median, 100 = signal doubled;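 active means activation at 2 µM above a set limit, the mean plus 5 SD, cut at about 37% in these data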
PLK1 kinase inh: blocks human PLK1 kinase activity | inhibition, % at 10 µM | recombinant PLK1 kinase, TR-FRET peptide phosphorylation | 0.53% of 97,000 active | AID 619 | P53350;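 active means inhibition of 50% or more in the single-concentration screen; inactive means inhibition below 50%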
Target sequence (P53350 whole entry, looked up): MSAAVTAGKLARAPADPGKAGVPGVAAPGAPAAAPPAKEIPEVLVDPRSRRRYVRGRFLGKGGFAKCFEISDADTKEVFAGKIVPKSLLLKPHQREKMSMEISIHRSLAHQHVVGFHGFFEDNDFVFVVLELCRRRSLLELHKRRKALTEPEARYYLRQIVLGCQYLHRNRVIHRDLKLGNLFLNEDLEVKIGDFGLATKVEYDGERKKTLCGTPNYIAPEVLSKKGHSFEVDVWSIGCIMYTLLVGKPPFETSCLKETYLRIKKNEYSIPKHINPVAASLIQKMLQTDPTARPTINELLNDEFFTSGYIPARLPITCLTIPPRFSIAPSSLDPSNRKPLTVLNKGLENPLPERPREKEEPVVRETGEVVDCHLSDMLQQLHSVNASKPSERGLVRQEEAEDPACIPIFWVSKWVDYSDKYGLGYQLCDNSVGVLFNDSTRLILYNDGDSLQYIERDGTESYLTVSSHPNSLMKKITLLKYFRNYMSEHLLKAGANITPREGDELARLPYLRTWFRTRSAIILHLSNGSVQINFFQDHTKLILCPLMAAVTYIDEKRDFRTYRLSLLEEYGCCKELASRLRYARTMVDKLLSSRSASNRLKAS
Plk1 PBD FP: blocks phosphopeptide binding to human Plk1 polo box domain; Plk1 PBD phosphopeptide binding, fluorescence polarization; inhibition, %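 (tested at about 20 µM)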; 0.13% of 97,000 active; in the data active means inhibition above about 34%, passing the limit was not always enough
Large screens that a line does not name were inactive. This is a sample that favours compounds with a hit; in the whole collection about 1.7% have one here.

Cc1nn(Cc2c(F)c(F)c(F)c(F)c2F)c(C)c1NC(=O)c1ccc(COc2ccc(F)cc2)o1	none
CN(C1CCCCC1)S(=O)(=O)c1ccc2c(c1)c(=O)c(C(=O)NCCCN1CCCC1)cn2C	PLK1 kinase inh 59.2 (no result: PTK2B oligo ant, PTPN22 inh 2, PTPN22 act)
O=c1[nH]cnc2scc(-c3ccc(F)cc3)c12	none
COCCn1nnnc1C(c1ccc(OC)c(OC)c1)N1CCN(c2nc3ccccc3s2)CC1 (stereo not given)	PTK2B oligo ant -3.37
Cc1cc(Cl)c(S(=O)(=O)N2CCN(c3ccc(F)cc3)CC2)cc1OCC(=O)NC1CCCCC1	none
FC(F)(F)c1nnc(-c2ccccc2)nc1N1CCOCC1	none
O=C(Cc1cccs1)N(Cc1ccco1)C1(C(=O)NC2CCCCC2)CCCCC1	PTK2B oligo ant -4.2
FC(F)(F)c1cccc(-c2nnc(-c3ccccc3)c(N3CCOCC3)n2)c1	PTK2B oligo ant -3.87
Cc1cccc(NS(=O)(=O)c2cc(C(=O)OCC(=O)Nc3cc(C)on3)ccc2C)c1	PTK2B oligo ant -3.35
COC(=O)c1ccc(CN(c2ccc(C)cc2)S(=O)(=O)c2ccc3c(c2)OCCO3)o1	PTK2B oligo ant -3.33
COc1ccccc1NS(=O)(=O)c1cccc(C(=O)OCC(=O)Nc2cc(C)on2)c1	none
Cc1nc(NC(=O)CC(C)C)sc1-c1csc(Nc2ccc(Cl)cc2)n1	PTPN22 inh 2 50.6 (no result: PTK2B oligo ant)
Cc1ccccc1C(=O)N1CCC(C(N)=O)CC1	none
COc1ccc(N2CCN(c3ncnc4c3[nH]c3ccccc34)CC2)cc1	PTK2B oligo ant -3.47
CCOC(=O)c1cc2sccc2n1CC(=O)Nc1ccc2c(c1)OCCO2	PTK2B oligo ant -3.93
Cc1[nH]nc(-c2ccc(OCc3cnn(-c4ccccc4)c3)c(C)c2O)c1Oc1ccccc1	none
Cc1cc(C)c2c(=O)[nH]c(SCC(=O)Nc3ccc(N(C)C)cc3)nc2n1	none
N#Cc1ccsc1NC(=O)COc1ccc(-c2nnco2)cc1	none (no result: PTPN22 inh 2, PTPN22 act, PLK1 kinase inh, Plk1 PBD FP)
CCN1CCN(C(=O)Nc2cccc3ccccc23)CC1	PTK2B oligo ant -3.2
CN1CCN(C(=O)Nc2cccc3ccccc23)CC1	none
O=C(O)CC1C(=O)NCCN1Cc1ccc(F)c(F)c1 (stereo not given)	PLK1 kinase inh 64.7 (no result: PTK2B oligo ant, PTPN22 inh 2, PTPN22 act)
O=S(=O)(c1ccc2c(c1)OCCO2)N1CCC(c2nc3ccccc3s2)CC1	PTK2B oligo ant -3.15
CCOc1ccc(NC(=O)C2CCN(C(=O)NC3CCCCC3)CC2)cc1	PLK1 kinase inh 52.0
COc1ccc2nc(NC(=O)C3CCN(S(=O)(=O)c4cccc5nsnc45)CC3)sc2c1	PTK2B oligo ant -3.41
O=C(O)C1C2C=CC3(CN(Cc4ccco4)C(=O)C13)O2 (stereo not given)	PLK1 kinase inh 58.5 (no result: PTK2B oligo ant, PTPN22 inh 2, PTPN22 act)
COc1ccc(Cl)cc1S(=O)(=O)N1CCN(c2ccc(F)cc2)CC1	none
Cc1cccc(Nc2ncnc3nc[nH]c23)c1C	PLK1 kinase inh 56 (no result: PTK2B oligo ant)
CCCCC(CC)C(=O)NCCCN1CCN(CCCNC(=O)C(CC)CCCC)CC1 (stereo not given)	none (no result: PTPN22 inh 2, PTPN22 act, PLK1 kinase inh, Plk1 PBD FP)
Cc1ccc2c(Cl)cc(Cl)c(OCC(=O)NC(=O)NCc3ccco3)c2n1	none
N=c1n(CCN2CCCCC2)c2ccccc2n1CC(O)c1ccc(Cl)c(Cl)c1 (stereo not given)	PLK1 kinase inh 62.7
CCOC(=O)CSc1nnc(-c2c[nH]c3ccccc23)n1CC	PLK1 kinase inh 67.7 (no result: PTK2B oligo ant, PTPN22 inh 2, PTPN22 act)
COc1ccnc(CSC(N)=Nc2cccc(C(F)(F)F)c2)c1	none (no result: PTPN22 inh 2, PTPN22 act, PLK1 kinase inh, Plk1 PBD FP)
CCOC(=O)c1oc2cc(O)ccc2c(=O)c1-c1ccccc1OC	none
CN(Cc1ccccc1)c1oc(COc2ccccc2F)nc1C#N	PLK1 kinase inh 69.2 (no result: PTK2B oligo ant, PTPN22 inh 2, PTPN22 act)
Cn1c(=O)c2c(nc(SCC(=O)NC34CC5CC(CC(C5)C3)C4)n2C)n(C)c1=O	none
Cc1ccc2c(Cl)cc(Cl)c(OCC(=O)NCc3ccco3)c2n1	PTPN22 inh 2 30 (no result: PTK2B oligo ant)
Cc1cccc(N(CC(=O)NCc2ccc3c(c2)OCO3)C(=O)CCC(=O)Nc2ccccn2)c1C	PTK2B oligo ant -3.15
CN1CCN(c2cc(=O)n(C3CCCCC3)c(=O)[nH]2)CC1	PLK1 kinase inh 65.1 (no result: PTK2B oligo ant, PTPN22 inh 2, PTPN22 act)
COC(=O)c1cc2sccc2n1CC(=O)Nc1cccc(SC)c1	PTK2B oligo ant -3.56 (no result: PTPN22 inh 2, PTPN22 act, PLK1 kinase inh, Plk1 PBD FP)
O=C(Nc1ccc(Nc2ccccc2)cc1)c1ccc(Br)o1	none
Cc1nc(SCC(O)CO)c([N+](=O)[O-])[nH]1 (stereo not given)	none
Cc1cc(S(=O)(=O)N2CCN(c3c(C)cccc3C)CC2)ccc1F	none
CCn1c(SC(C)C)nnc1-c1c[nH]c2ccccc12	PLK1 kinase inh 64.7 (no result: PTK2B oligo ant, PTPN22 inh 2, PTPN22 act)
COc1ccc(C(c2nnnn2Cc2cccs2)N2CCN(c3ccccc3F)CC2)cc1 (stereo not given)	PTK2B oligo ant -3.87
COc1ccc(N(CC(=O)Nc2ccc3c(c2)OCO3)S(=O)(=O)c2ccccc2)c(OC)c1	PTK2B oligo ant -3.23
O=C(NC1CCCCC1)C(c1ccc2ncccc2c1)N(Cc1cccs1)C(=O)c1cccs1 (stereo not given)	none
CCOC(=O)c1cc2sccc2n1CC(=O)OC	none
CCn1c(SCC(=O)NCc2ccccc2)nnc1-c1c[nH]c2ccccc12	none
Cc1cccc(NC(=O)C2CCN(S(=O)(=O)c3cccc4nsnc34)CC2)n1	none
C=CCN1C(=O)N(/C=C/C)c2cccc3cccc1c23	PTK2B oligo ant -3.7
CC1(C)SC(=S)N(/N=C/c2ccccc2)C1N(O)C(=O)Nc1ccc([N+](=O)[O-])cc1 (stereo not given)	none
COc1ccc(C(=O)/C=C\c2ccc(NC(=O)c3cccs3)cc2)cc1	none
O=C(Nc1ccccc1Cl)c1ccc(S(=O)(=O)N2CCOCC2)cc1	PLK1 kinase inh 68.3 (no result: PTK2B oligo ant, PTPN22 inh 2, PTPN22 act)
Cc1cc(NC(=O)c2cncc(Br)c2)no1	none
COc1ccccc1-c1cnnc(N/N=C/c2ccc(-c3cccc(Br)c3)o2)n1	PTPN22 inh 2 31.4
COC(=O)C1=C(C)N=C2SC(C)C(=O)N2C1c1cccc(F)c1 (stereo not given)	PTK2B oligo ant -3.57
Cc1ccc(C2=NN(C(=S)Nc3ccccc3)C(c3ccco3)C2)cc1 (stereo not given)	none
O=C(COC(=O)c1cccnc1Cl)c1cccc(Cl)c1	none
Cc1cc(NC(=O)C2CC(c3ccc(F)cc3)=NO2)no1 (stereo not given)	none (no result: PTK2B oligo ant)
COc1ccc(C(c2nnnn2Cc2ccccc2)N2CCN(c3nc4ccccc4s3)CC2)cc1 (stereo not given)	PTK2B oligo ant -4.09 (no result: PTPN22 inh 2, PTPN22 act, PLK1 kinase inh, Plk1 PBD FP)
Cc1ccc(C)c(C(=O)n2cnnc2N)c1	PLK1 kinase inh 54.5
O=C(NC1CCCCC1)C(c1cccs1)N(Cc1cccs1)C(=O)c1cccs1 (stereo not given)	PTK2B oligo ant -3.9
COC(=O)C1C2C=CC3(CN(C(C)C)C(=O)C13)O2 (stereo not given)	PLK1 kinase inh 54.8 (no result: PTK2B oligo ant, PTPN22 inh 2, PTPN22 act)
FC(F)Sc1ccc(Nc2ncnc3nc[nH]c23)cc1	PLK1 kinase inh 60
COc1ccc2cc3cc(C(=O)Nc4ccccc4N4CCN(C)CC4)oc3nc2c1	none
Cc1ccccc1N1CCN(S(=O)(=O)c2ccccc2)CC1	PTK2B oligo ant -3.1

Screening data from PubChem.
